The text below walks through data of PubChem BioAssay (NCI).

The panel holds about 83,000 compounds, 20% with a hit somewhere; the sample as a whole holds those more often.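 How to read the values: 0–100, growth inhibition (40 = 60% inhibited); 0, no net growth; -100 to 0, cell death (-40 = 40% of starting cells died; -100 = all dead).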 A number with no mark means an inactive call. Activity calls are given as the source filed them. Rule for the calls: active = growth percent below 10; inactive = the rest.

Experiment in all cases: NCI-60 one-dose screen, 48 h (100 = growth as untreated, 0 = no growth, -100 = all killed)
Holding throughout (details): 10 µM unless noted

The subject of experiment [1] is T-47D breast.
Experiment [2] has as its system BT-549 breast.
Experiment [3] deals with MDA-MB-435 melanoma.
Experiment [4] relates to SW-620 colon.
In experiment [5] the test system is MCF7 breast.
Experiment [6] concerns HCT-116 colon.
Experiment [7] concerns HCC-2998 colon.
In experiment [8] the test system is KM12 colon.

As for `CCOC(=O)/C=C1\S/C(=N\Nc2cc(=O)[nH]c3ccc(Br)cc23)N(c2ccccc2)C1=O`, the growth in experiment [1] is 7.62% (active); in experiment [2], 75.1%; in experiment [3], 94.5%; in experiment [4] it was 27.8%; in experiment [5] it was 22.2%; in experiment [6], 27.1%. For the same molecule, the growth in experiment [7] was 110%; in experiment [8], 88.5%.
For `Cc1nn(-c2ccc([N+](=O)[O-])cc2)c2ncnc(N/N=C/c3ccccc3O)c12`, the growth was 11.6% in experiment [1]; 30.6% in experiment [2]; 26.5% in experiment [3]; 25.1% in experiment [4]; 11.9% in experiment [5]; 18.1% in experiment [6]. Moreover, the values for the growth in experiment [7] and in experiment [8] were 40.4% and 22.3%, respectively.
Consider `Cn1c(=O)[nH]c(=O)c2nc3c(nc21)-c1ccccc1C3=O`, for which the growth is 103% in experiment [1]; 104% in experiment [2]; 100% in experiment [3]; 105% in experiment [4]; 87.2% in experiment [5]; 102% in experiment [6]. The growth is 101% in experiment [7] and 103% in experiment [8].
As for `COc1ccccc1/C=C/C(=O)Nc1ccc(F)cc1`, the growth in experiment [1] was 75.4%; in experiment [2] it was 108%; in experiment [3], 94%; in experiment [4] it was 103%; in experiment [5], 64.4%; in experiment [6] it was 88.1%. Further, the growth in experiment [7] is 111%; in experiment [8], 91.3%.
On to `O=C1C(Cl)=C(Nc2ccccc2)C(=O)c2ccccc21`, for which the growth is -2.5% (active) in experiment [1]; -94.7% (active) in experiment [2]; -97.7% (active) in experiment [3]; -72% (active) in experiment [4]; -58% (active) in experiment [5]; -96.2% (active) in experiment [6]. Further, the growth is -15.6% (active) in experiment [7] and 46.9% in experiment [8].
`CNC(=O)Nc1ccc(-c2ccc3ncnc(Nc4cccc(Cl)c4)c3c2)cc1`: the growth was -4.13% (active) in experiment [1]; 50.9% in experiment [2]; 64% in experiment [3]; 93.9% in experiment [4]; 22.6% in experiment [5]; 65.9% in experiment [6]. The growth in experiment [7] was 74%; in experiment [8], 61.3%.
`CCN1CCN(CCNc2nccc(-c3c(-c4ccc(F)c(O)c4)nc4occn34)n2)S1(=O)=O`: the growth in experiment [1] is -1.77% (active); in experiment [2] it was 21.2%; in experiment [3], 10.1%; in experiment [4], 44.1%; in experiment [5], 17.7%; in experiment [6], 16.3%. Besides, the growth in experiment [7] was 57.3%; in experiment [8], 13.7%.
As to `COc1ccc(C/C(C)=C(\c2ccc(Cl)cc2)c2ccc(OCCN3CCCC3)cc2)cc1`, the growth in experiment [1] is 56.6%; in experiment [2] it was 85.5%; in experiment [3], 89.4%; in experiment [4] it was 75.2%; in experiment [5] it was 35.7%; in experiment [6], 78.9%. The growth in experiment [7] was 75.6%; in experiment [8], 72.1%.
For the molecule `Cc1ccc(-c2nc(SCC(=O)N3CCN(c4cc5c(cc4F)c(=O)c(C(=O)O)cn5C4CC4)CC3)nc(Cl)c2C#N)cc1`, the growth in experiment [1] is 91.1%; in experiment [2] it was 103%; in experiment [3] it was 106%; in experiment [4], 103%; in experiment [5], 94.9%; in experiment [6], 101%. Also, the growth in experiment [7] is 98.8%; in experiment [8] it was 102%.
For `O=C1/C(=C/c2c[nH]c(=O)[nH]c2=O)SC(=S)N1Cc1ccccc1`, the growth was 108% in experiment [1]; 107% in experiment [2]; 100% in experiment [3]; 98.7% in experiment [4]; 89.4% in experiment [5]; 103% in experiment [6]. In addition, the growth in experiment [7] and in experiment [8] was 101% in each case.
With `CCN(CC)CCCNc1cc(OC)c(OC)c2cccnc12`, the growth in experiment [1] was 33.8%; in experiment [2] it was 81.2%; in experiment [3], 42.3%; in experiment [4], 58.4%; in experiment [5], 31.4%; in experiment [6] it was 9.79% (active). In addition, the growth in experiment [7] was 76.1%; in experiment [8], 84.1%.
Take `CN(C)c1ccc(/C=N\NC(=O)c2ccc3nc(-c4ccc(Cl)cc4)[nH]c3c2)cc1`: the growth in experiment [1] is 59.4%; in experiment [2], 106%; in experiment [3] it was 93.9%; in experiment [4], 46.3%; in experiment [5], 17.4%; in experiment [6] it was 48.6%. Moreover, the growth is 79% in experiment [7] and 64.9% in experiment [8].
Take `COc1cc(/C=N/NC(=O)c2ccc(-n3cc(-c4ccccc4)nn3)cc2)cc(OC)c1OC`: the growth in experiment [1] is 59.8%; in experiment [2], 53.8%; in experiment [3], 33.1%; in experiment [4] it was 64.8%; in experiment [5], 14.1%; in experiment [6] it was 89.5%. Further, the values for the growth in experiment [7] and in experiment [8] were 84.3% and 53.1%, respectively.
On to `Fc1ccc2[nH]cc(-c3nc(-c4c[nH]c5c(Cl)nccc45)cs3)c2c1`, for which the growth in experiment [1] was 35.1%; in experiment [2], 75.1%; in experiment [3], 60.4%; in experiment [4], 2.51% (active); in experiment [5], 45.8%; in experiment [6] it was 39.6%. For the same molecule, the growth was 56.2% in experiment [7] and 33.2% in experiment [8].
